# Reference: PubChem BioAssay AID686979 (National Center for Advancing Translational Sciences (NCATS), 2013)
# Several values for one entry are separate records, joined by “and”; a condition that tells them apart may be missing. Equal values may be shown once. In all, about 420,000 compounds went through this assay and about 50,000 (12%) were called active. Roughly 26% stayed inconclusive and do not appear here. The list comes from a sample in which actives are over-represented; it also holds similar structures and randomly drawn compounds. Values without a mark were called inactive. The call rests on the fitted dose curve; in most records, active means well fitted inhibition curve with a large enough effect; inconclusive means small, poorly fitted or top-dose-only effect; inactive means flat fitted curve, though single readings scatter.
# Test: qHTS for Inhibitors of human tyrosyl-DNA phosphodiesterase 1 (TDP1): qHTS in cells in presence of CPT; further: nearly all actives have a fitted effect of over 55% in size
# Conditions: chicken DT40 Tdp1-/-;hTDP1 cells + 20 nM CPT, ATP luminescence, 48 h; series mostly up to 46.2 µM; activity change, negative = growth inhibition: at the top concentration
# Summary of the method: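 Chicken DT40 Tdp1-/- cells complemented with human TDP1, 400 cells/well, exposed to compounds plus 20 nM camptothecin for at least 48 h at 37 C; viability read as ATP content by CellTiter-Glo luminescence.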
# On the % scale 0 is the no-effect control and ±100 the full control effect; potency means the concentration at half of the fitted maximal effect.
SMILES,"activity change, negative = growth inhibition",Potency
CC(C)CC(=O)NCC(c1ccc2c(c1)OCO2)N1CCN(c2ccc(F)cc2)CC1 (centres undefined),–,16.4 µM (active)
CC(=O)c1cccc(NC(=S)N2CCCC2)c1,48.5%,–
CCOC(=O)C1CCN(C(=O)CN2C(=O)NC(C)(c3ccc4cc(OC)ccc4c3)C2=O)CC1 (centres undefined),–,18.4 µM (active)
CC(NS(=O)(=O)c1ccc(OCC(=O)N2CCCC2)cc1)c1ccccc1 (centres undefined),-4.52%,–
O=C(c1ccc(F)cc1)c1cn(Cc2ccc(F)cc2)c2cc3c(cc2c1=O)OCCO3,-15.9%,–
Cc1cccc(C(=O)OCC(=O)NCC(C)C)c1O,14.8%,–
O=S(=O)(Nc1ccc2ccccc2c1)N1CCCCC1,-17%,–
O=C(CSc1ncnc2c1oc1ccccc12)NC1CCCC1,-20.3%,–
NNc1cccc(C=Cc2ccccc2)cc1=O,–,2.06 µM (active)
Oc1ccc(CNc2ccccc2O)cc1,–,25.9 µM (active)
Fc1ccccc1CNC(=S)Nc1ccc(Cl)cc1,–,20.6 µM (active)
Cc1ccc(S(=O)(=O)NCCCn2ccnc2)cc1C(=O)NC(C)C,-3.13%,–
CN(Cc1ccc(F)cc1)C(=O)CN1C(=O)c2ccccc2S1(=O)=O,6.12%,–
CSc1nc2nc(-c3cccc(C(F)(F)F)c3)ccn2n1,15.5%,–
CNC(=S)NNC(=O)c1sccc1OCc1ccccc1,-5.88%,–
N#Cc1nc(COc2ccc(Cl)cc2)oc1N1CCCC1,-22%,–
Cc1c(C(=O)NC(=S)NCc2cccnc2)oc2ccccc12,-16.7%,–
CCOC(=O)C1CCN(c2csc3ccc(C)cc3c2=O)CC1,4.08%,–
CC1(C)CC(N(Cc2ccccc2)C(=O)Cc2ccccc2)CCO1 (centres undefined),-23%,–
CCOC(=O)C(C)Sc1nc2ccccc2c(=O)n1CC1CCCCC1 (centres undefined),–,12.6 µM (active)
CCN(CC)c1ccc(NC(=O)c2ccc(=O)[nH]c2)cc1S(=O)(=O)Nc1ccc(OC)cc1,–,29.1 µM (active)
Cc1ccc(NC(=O)c2cc([N+](=O)[O-])ccc2Cl)c(O)c1,7.21%,–
CCC(C)C(N=C1NS(=O)(=O)c2ccccc21)C(=O)N1CCC(C)CC1 (centres undefined),-14.9%,–
S=C1SCN(CCN2CCOCC2)CN1Cc1ccccc1,–,5.01 µM (active)
Cc1ccc(C(=O)NNC(=O)C(C)Oc2ccc3ccccc3c2)o1 (centres undefined),-9.14%,–
COc1cc2nc(Cl)nc(NC3CC3)c2cc1OC,–,14.1 µM (active)

SMILES,"activity change, negative = growth inhibition",Potency
Cc1cnc(C(=O)N2CCCC(N3CCN(c4ccccc4F)CC3)C2)cn1 (centres undefined),-22.6%,–
Cc1cc(NC(=O)COC(=O)/C=C/c2ccc(C)o2)no1,–,inactive
COc1ccccc1N1CCN(C(CNC(=O)C(=O)NCc2ccc(C)cc2)c2cccnc2)CC1 (centres undefined),–,4.61 µM (active)
Cc1ccc(C)c(NC(=O)CSc2nc3c(oc4ccccc43)c(=O)n2-c2ccccc2)c1,–,14.6 µM (active)
NS(=O)(=O)c1ccc(NC(=O)COC(=O)c2ccc(Cl)nc2)cc1,-8.23%,–
CCOc1ccc(NC(=O)c2cccc3c2C(=O)N(CC2CCCO2)C3)cc1 (centres undefined),-6.22%,–
CCOC(=O)N1CCN(C(=O)C(C)NC(=O)c2ccco2)CC1 (centres undefined),-11.1%,–
C[C@@H]1O[C@@H](OC[C@H]2O[C@@H](Oc3c(-c4ccc(O)cc4)oc4cc(O)cc(O)c4c3=O)[C@H](O)[C@@H](O)[C@@H]2O)[C@H](O)[C@H](O)[C@H]1O,12.2%,–
CC1(C)CN(c2ccc(-c3ccnc4ncnn34)cc2)C1=O,-8.25%,–
CN1OC[C@@H]2CN(C(=O)c3cccnc3)[C@H](c3ccc(N4CCCCC4)cc3)C[C@@H]21,6.47%,–
Cc1ccc(C(=O)NC(=S)Nc2ccc(N3CCOCC3)cc2)cc1,-29.5%,–
O=C(CC1C(=O)NCCN1Cc1ccc(-c2ccccc2)cc1)NCc1ccncc1 (centres undefined),-29.6%,–
O=C(COc1ccc([N+](=O)[O-])cc1Cl)Nc1ccc2[nH]c(=O)[nH]c2c1,-23%,–
COC(=O)C(C)n1cnc2c(nnn2-c2ccc(F)cc2)c1=O (centres undefined),-5.18%,–
CCCCNC(=O)C[C@@H]1C[C@@]2(C(=O)OCC)CCC=C2N(Cc2ccco2)C1=O,-11.1%,–
O=C(CSc1ccc(-c2ccc(-n3cccn3)cc2)nn1)Nc1ccc([N+](=O)[O-])cc1,3.07%,–
N#Cc1ccc(CN2CCCC3(CCN(C(=O)c4ccco4)CC3)C2)cc1,-0.202%,–
O=C(COc1ccccc1)Nc1ccc(C(=O)N2CCCC2)cc1,1.05%,–
Cc1ccc(F)c(NC(=O)CCOc2ccccc2C)c1,-23.1%,–
CC1(C)Cc2ccccc2-c2[nH]c(=S)[nH]c(=O)c21,9.69%,–
Cc1ccc(NC(=O)COC(=O)C2C3CC4OC(=O)C2C4C3)cc1Cl (centres undefined),-23.4%,–
O=c1c2ccccc2nc2n1C1(CCCCC1)Cc1ccccc1-2,–,16.4 µM (active)
O=C(C1=C(O)C(=O)N(Cc2ccccc2)C1c1ccco1)c1ccco1 (centres undefined),-1.15%,–
CCN(CCCNC(=O)C1CCN(S(=O)(=O)c2cnc[nH]2)CC1)c1ccccc1,-22%,–
COc1cccc(NC(=O)CN2CCN(c3nc(-c4cccc(OC)c4)cs3)CC2)c1,-27.1%,–
COc1ccc(-c2nnc(SCc3cccnc3)o2)cc1,-2.9%,–

SMILES,"activity change, negative = growth inhibition",Potency
Brc1ccccc1C1Nc2cccc3cccc(c23)N1,-21.6%,–
COCC1CCN(C(=O)C2CCC(=O)N(Cc3cccc(C(F)(F)F)c3)C2)CC1 (centres undefined),-9.13%,–
Cc1cnc(C(=O)N2CCOc3ccc(CN4CCCC(C(=O)c5cccnc5)C4)cc3C2)[nH]1 (centres undefined),-10% [at 9.04 µM],–
Fc1ccc2[nH]c3c(N4CCSCC4)ncnc3c2c1,–,11.6 µM (active)
CCOc1cc(/C=C(/C#N)c2ccc(Cl)cc2)cc(Cl)c1OCC(=O)O,-4.71%,–
CCOCCc1nn2c(=O)cc(CSCC(=O)Nc3cccc(C)c3C)nc2s1,-13.4%,–
CC(=O)N1CCN(c2cccc(C)c2C)CC1,4.39%,–
CCC(=O)Nc1ccc2c(c1)nc(CCN1CCN(C)CC1)n2C,-4.21%,–
CCOC(=O)C1CCCN(C(=O)c2ccc(N(C)C)cc2)CC1 (centres undefined),-17.9%,–
CCCC(O)(c1ccc(OC)cc1)C(CN(C)C)c1ccccc1 (centres undefined),-2.36%,–
CCOC(CNC(=O)C(=O)NCC(c1ccco1)N1CCN(c2ccc(OC)cc2)CC1)OCC (centres undefined),-12.4%,–
Cc1ccc(C(=O)O)c(NC=O)c1OCc1ccccc1,20.1%,–
Cc1ccc(C(=O)CSc2nnc(Cn3nnc4ccccc43)n2C)cc1,-21%,–
O=C(CC1SC(=Nc2ccccc2F)N(CCN2CCOCC2)C1=O)Nc1ccc(F)cc1F (centres undefined),–,inactive
Cc1ccc(CN(C(=O)c2ccccc2[N+](=O)[O-])c2ccccn2)cc1,–,11.6 µM (active)
COC(=O)C1(C)CC1(c1ccccc1)c1ccccc1 (centres undefined),-29.8%,–
CCCC/S(C)=N/S(=O)(=O)c1ccc(C)cc1 (centres undefined),20%,–
Cc1cccc(NC(=S)NCc2ccc3[nH]c4c(c3c2)CCCC4)c1,–,23.1 µM (active)
Cc1ccc(S(=O)(=O)N(CCCN(C)C)Cc2ccc3c(c2)OCO3)cc1,–,16.4 µM (active)
COc1ccc2[nH]c(=O)c(-c3noc(-c4ccc(F)cc4)n3)cc2c1,-1.15%,–
Cn1c(N)c(C(=O)COC(=O)C23CC4CC(CC(C4)C2)C3)c(=O)n(C)c1=O,-23.7%,–
CC1CCN(C(=O)Cn2c(=O)n(-c3ccc(Cl)cc3)c(=O)c3c4c(sc32)CCC4)CC1,0.402%,–
Cc1c(O)cc(O)c2c(=O)c(-c3ccc(O)cc3)coc12,0.0845%,–
O=C(c1cccc(F)c1)N1CCC2(CCCN(Cc3ccncc3)C2)CC1,-20.6%,–
CSc1nnc(CNC(=O)c2ccccc2)n1-c1ccc(F)cc1,-0.846%,–
Cc1nc2ccc(C(=O)O)cc2[nH]1,3.42%,–

SMILES,"activity change, negative = growth inhibition",Potency
O=C(NNc1cc(Cl)cc(Cl)c1)c1c(F)cccc1Cl,-10.4%,–
COc1ccc(C2Sc3ccccc3NC3=C2C(=O)c2ccccc23)c(OC)c1OC (centres undefined),–,1.84 µM (active)
C#CCOCCOCCOCCNc1nc(N2CCN(C(=O)CCCCCCCCCCNC(=O)[C@H]([C@@H](C)CC)n3cc(CCCCN=C(N)N)nn3)CC2)nc(N2CCN(C(=O)CCCCCCCCCCNC(=O)[C@H](CO)n3cc(CCCSC)nn3)CC2)n1,–,9.2 µM (active)
C/C(=N\OCC(=O)Nc1ccc(Br)cc1)c1cccs1,-4.26%,–
O=C(CNC(=O)N1CC(=O)Nc2ccccc21)Nc1ccc(Br)cc1F,6.9%,–
C=C(C)CNC(=S)N/N=C/c1ccccc1OCC(=O)O,-5.81%,–
Cc1nn2c(=O)cc(COC(=O)CNC(=O)c3ccc(F)cc3)nc2s1,-0.0721%,–
O=C(CC1CCCCC1)NCc1ccco1,16.5%,–
Cc1ccc(C)c(NC(=O)c2ccc3nccnc3c2)c1,2.67%,–
NS(=O)(=O)c1ccc2nc(NC(=O)CS(=O)(=O)c3ccc(F)cc3)sc2c1,12.2%,–
COc1ccc(Cn2ccn(CC(=O)Nc3cc(C)ccc3C)c(=O)c2=O)cc1,15.1%,–
O=C(CN1CCN(c2ccc(O)cc2)CC1)Nc1ccc(-c2ccccc2)cc1,-17.9%,–
COc1ccc(CCNC(=S)N2CCN(S(=O)(=O)c3ccc(F)cc3)CC2)cc1,2.76%,–
Cc1nnc(SCC(=O)N2CCOCC2)[nH]c1=O,24%,–
COC(=O)Cc1ccc(OCC(=O)NC2CCCC2)cc1,0.687%,–
CCNC(=O)c1cnn(-c2ccccc2)c1-c1ccccc1,-25.6%,–
O=C(Nc1cccc(S(=O)(=O)N2CCCCC2)c1)c1ccc2c(c1)OCO2,–,25.9 µM (active)
CC[C@@H]1CC2=C(C(=O)OC(C)(C)O2)[C@@H](CC)O1,-8.36%,–
C/C(Cc1ccccc1)=N\NC(=O)CNC(=O)c1cccc(Br)c1,0.991%,–
COc1ccccc1CNS(=O)(=O)CC12CCC(CC1=O)C2(C)C (centres undefined),-2.24%,–
O=C(Nc1nnc(S(=O)(=O)N2CCCCCC2)s1)c1cccc(Br)c1,–,5.8 µM (active) and 25.9 µM (active)
O=C(/C=C/c1ccco1)NC(=S)N1CCCCC1,-15%,–
COc1ccc(CCN2C(=O)C3CC=C(C)CC3C2=O)cc1OC (centres undefined),-29.7%,–
COc1cccc(CN(C)CC2CCCN(CCc3ccc(Cl)cc3)C2)c1OC (centres undefined),–,16.4 µM (active)
Cc1ccc(S(=O)(=O)/N=C(/Nc2ccccn2)c2ccc(Cl)cc2)cc1,-19.3%,–
Cc1ccc2c(Cl)c(C(=O)NCCCn3ccnc3)sc2c1,-24%,–
